Here are results for 67 compounds from the antibiotic and cytotoxicity screens of Wong et al. (2023).

Structures are written as SMILES. About 500 (1.3%) of roughly 39,000 compounds were called active. The entries come from a sample that favours actives as a whole.

This test deals with S. aureus RN4220. Kind of test: growth inhibition call (relative growth <= 0.2). Particulars: 50 µM.
In the case of `C[C@H](CO)N1C[C@H](C)[C@H](CN(C)C(=O)CCCN(C)C)OCCCC[C@H](C)Oc2ccc(NC(=O)Nc3ccc(C(F)(F)F)cc3)cc2C1=O`, the growth inhibition call is “inactive”.
Consider `C[C@@H]1CN([C@H](C)CO)C(=O)c2cc(NC(=O)Nc3ccc4c(c3)OCO4)ccc2O[C@@H](C)CCCCO[C@H]1CN(C)Cc1ccc(C(=O)O)cc1`, for which the growth inhibition call is “inactive”.
As for `CC(C)NC(=O)N(C)C[C@@H]1Oc2cc(C#Cc3ccc(F)cc3)ccc2S(=O)(=O)N([C@H](C)CO)C[C@H]1C`, the growth inhibition call is “inactive”.
For the compound `CON=C(C(=O)N[C@@H]1C(=O)N2C(C(=O)O)=C(CSc3nc(=O)c(O)nn3C)CS[C@H]12)c1csc(N)n1`, the growth inhibition call was “active”.
Take `CN(C)c1ccc(O)c2c1C[C@H]1C[C@H]3[C@H](N(C)C)C(=O)[C@@H](C(N)=O)C(=O)[C@@]3(O)C(=O)[C@H]1C2=O`: the growth inhibition call was “active”.
Regarding `COc1cc(C=O)ccc1O`, the growth inhibition call is “inactive”.
Next, `C[C@@H]1CN([C@@H](C)CO)C(=O)Cc2cc(NS(=O)(=O)c3ccccc3)ccc2O[C@@H]1CN(C)Cc1ccc(-c2ccccc2)cc1`: “inactive”.
Turning to `CC=C(C(=CC)c1ccc(O)cc1)c1ccc(O)cc1`, the growth inhibition call is “active”.
`Cc1cc(C(=O)Nc2cccc3c2O[C@@H](CN(C)C(=O)Nc2c(C)noc2C)[C@H](C)CN([C@H](C)CO)C3=O)n(C)n1`: the growth inhibition call was “inactive”.
As to `Cc1cc(NN)nc(SCC(=O)NN)n1`, the growth inhibition call was “inactive”.
Take `C[C@@H]1CN([C@@H](C)CO)C(=O)c2cc(NS(=O)(=O)c3ccc(F)cc3)ccc2O[C@H]1CN(C)C(=O)Nc1ccc(C(F)(F)F)cc1`: the growth inhibition call was “inactive”.
For `C[C@H](CO)N1C[C@H](C)[C@@H](CN(C)Cc2ccccc2)OCCCC[C@H](C)Oc2ccc(NC(=O)C3CCCCC3)cc2C1=O`, the growth inhibition call was “inactive”.
On to `CN(C)c1cc(NC(=O)CNC(C)(C)C)c(O)c2c1C[C@H]1C[C@H]3[C@H](N(C)C)C(=O)[C@@H](C(N)=O)C(=O)[C@@]3(O)C(=O)[C@H]1C2=O`, for which the growth inhibition call is “inactive”.
With `C[C@@H]1CCCCO[C@H](CN(C)C(=O)Nc2cccc3ccccc23)[C@@H](C)CN([C@@H](C)CO)C(=O)c2cc(NC(=O)Nc3ccc(F)cc3)ccc2O1` the entry was “inactive”.
Next, `Nc1cccc(-n2cc(CCC(=O)NO)nn2)c1`: “inactive”.
Regarding `O=C(C[C@@H]1CC[C@H]2[C@@H](COC[C@@H](O)CN2C(=O)Nc2cccc(F)c2)O1)NCCCN1CCOCC1`, the growth inhibition call is “inactive”.
For `Cc1noc(C)c1NC(=O)N(C)C[C@H]1OCCCC[C@@H](C)Oc2ccc(NS(=O)(=O)c3ccc(F)cc3)cc2C(=O)N([C@H](C)CO)C[C@@H]1C`, the growth inhibition call was “inactive”.
Take `O=C(C[C@@H]1C[C@@H]2c3cc(NC(=O)c4ccc5c(c4)OCO5)ccc3O[C@@H]2[C@H](CO)O1)NCc1ccc(Oc2ccccc2)cc1`: the growth inhibition call is “inactive”.
`C[C@@H]1CN([C@@H](C)CO)S(=O)(=O)c2ccc(C#CCN(C)C)cc2O[C@H]1CN(C)Cc1cccnc1`: the growth inhibition call was “inactive”.
On to `COc1ccc(CN(C)C[C@@H]2Oc3ccc(NS(C)(=O)=O)cc3CC(=O)N([C@@H](C)CO)C[C@H]2C)cc1`, for which the growth inhibition call was “inactive”.
With `CN(CCCCCCCCCCN(C)C(=O)Oc1cccc([N+](C)(C)C)c1)C(=O)Oc1cccc([N+](C)(C)C)c1`, the growth inhibition call was “active”.
Next, `C[C@@H]1CN([C@@H](C)CO)C(=O)c2cccc(NC(=O)Nc3ccc4c(c3)OCO4)c2O[C@@H]1CN(C)S(C)(=O)=O`: “inactive”.
`COc1ccc2c3c(n(c2c1)C)[C@@H](CO)N(Cc1ccccc1F)C[C@]13CN(C1)C(=O)C1CCOCC1`: the growth inhibition call is “inactive”.
As for `C[C@H]1CN([C@@H](C)CO)C(=O)Cc2cc(NS(=O)(=O)c3ccc(Cl)cc3)ccc2O[C@@H]1CN(C)S(=O)(=O)c1cn(C)cn1`, the growth inhibition call was “inactive”.
Take `Cc1noc(C)c1S(=O)(=O)N(C)C[C@H]1OCCCC[C@@H](C)Oc2ccc(NC(=O)Nc3ccc(F)cc3)cc2C(=O)N([C@@H](C)CO)C[C@@H]1C`: the growth inhibition call was “inactive”.
As for `CCC(=O)N[C@H]1C=C[C@@H](CC(=O)OC)O[C@H]1CO`, the growth inhibition call is “inactive”.
`CN(C)c1cc(CN)ccn1`: the growth inhibition call was “inactive”.
Take `CCCN(C)C[C@H]1OCCCC[C@@H](C)Oc2ccc(NC(=O)Nc3ccc(F)cc3)cc2C(=O)N([C@H](C)CO)C[C@@H]1C`: the growth inhibition call was “inactive”.
As for `C[N+]1(C)C[C@H](O)[C@H](C(=O)O)C1`, the growth inhibition call is “inactive”.
As to `O=C(O)C1=C[C@@H](O)[C@H](O)[C@H](O)C1`, the growth inhibition call is “inactive”.
As to `COCC(=O)Nc1ccc2c(c1)C(=O)N(C)C[C@@H](OC)[C@H](C)CN(Cc1ccccc1OC)[C@@H](C)CO2`, the growth inhibition call is “inactive”.
Consider `N#C[C@@H]1N[C@@H](CO)[C@@H]1c1ccccc1`, for which the growth inhibition call was “inactive”.
Regarding `CC[C@H]1OC(=O)[C@H](C)[C@@H](O[C@H]2C[C@@](C)(OC)[C@@H](O)[C@H](C)O2)[C@@H](C)[C@@H](O[C@H]2O[C@H](C)C[C@H](N(C)C)[C@H]2O)[C@](C)(O)C[C@@H](C)C(=O)[C@H](C)[C@@H](O)[C@]1(C)O`, the growth inhibition call is “active”.
With `C/C=C(/C)C(=O)O[C@H]1[C@@H](OC(C)=O)[C@@]2(CO)[C@@H](O)C[C@@]3(C)C(=CC[C@H]4[C@@]5(C)CC[C@@H](O[C@H]6O[C@H](C(=O)O)[C@@H](O[C@H]7O[C@@H](CO)[C@@H](O)[C@@H](O)[C@@H]7O)[C@@H](O)[C@@H]6O[C@H]6O[C@@H](CO)[C@@H](O)[C@@H](O)[C@@H]6O)[C@@](C)(CO)[C@@H]5CC[C@]43C)[C@@H]2CC1(C)C` the entry was “inactive”; with `CCC(=O)OC1C(OC2C(C)C(OC3CC(C)(OC)C(O)C(C)O3)C(C)C(=O)OC(CC)C(C)(O)C(O)C(C)C(=O)C(C)CC2(C)O)OC(C)CC1N(C)C.CCCCCCCCCCCCOS(=O)(=O)O` (configuration not stated), “inactive”.
As for `COc1ccc(C#Cc2ccc3c(c2)O[C@@H](CN(C)S(=O)(=O)c2ccccc2F)[C@H](C)CN([C@H](C)CO)S3(=O)=O)cc1`, the growth inhibition call is “inactive”.
Take `CC1(C)SC2C(NC(=O)C(N)c3ccccc3)C(=O)N2C1C(=O)[O-].[Na+]` (configuration not stated): the growth inhibition call was “inactive”.
Turning to `CCCCC(=O)OCC(=O)[C@]1(O)Cc2c(O)c3c(c(O)c2[C@@H](O[C@H]2C[C@H](NC(=O)C(F)(F)F)[C@H](O)[C@H](C)O2)C1)C(=O)c1c(OC)cccc1C3=O`, the growth inhibition call is “inactive”.
For the compound `CN(C)CC#Cc1ccc([C@H]2[C@@H](CO)N3C(=O)CN(C(=O)c4cccnc4)C[C@H]23)cc1`, the growth inhibition call is “inactive”.
Take `C[C@@H]1CN([C@@H](C)CO)C(=O)c2cc(NC(=O)CCC(F)(F)F)ccc2O[C@@H]1CN(C)Cc1ccc(Oc2ccccc2)cc1`: the growth inhibition call was “inactive”.
Regarding `COc1ccc(NC(=O)N2CCCCN3[C@H](COCCN(C)C)[C@H](c4ccc(C#Cc5ccccc5)cc4)[C@@H]3C2)cc1`, the growth inhibition call is “active”.
As for `C[C@@H]1CCCCO[C@H](CN(C)C(=O)Nc2ccc(C(F)(F)F)cc2)[C@@H](C)CN([C@H](C)CO)C(=O)c2cc(NS(=O)(=O)c3cn(C)cn3)ccc2O1`, the growth inhibition call was “inactive”.
Turning to `O=C([C@H]1[C@H](CO)[C@H]2Cn3c(cccc3=O)[C@@H]1N2CC1CCCC1)N1CCOCC1`, the growth inhibition call was “inactive”.
Turning to `COc1cc(N2CCC(N(C)C)CC2)ccc1Nc1ncc(Cl)c(Nc2ccccc2P(C)(C)=O)n1`, the growth inhibition call was “inactive”.
As for `O=C(C[C@@H]1CC[C@@H]2[C@H](COC[C@@H](O)CN2C(=O)Nc2cccc(Cl)c2)O1)NCCCN1CCOCC1`, the growth inhibition call is “active”.
Next, `C[C@@H]1CN([C@H](C)CO)C(=O)c2cc(NS(=O)(=O)c3ccc(F)cc3)ccc2O[C@@H](C)CCCCO[C@H]1CN(C)C(=O)Nc1ccccc1`: “inactive”; `O=C(C[C@H]1CC[C@@H]2[C@H](COC[C@@H](O)CN2C(=O)Nc2cccc(Cl)c2)O1)NCc1ccccc1F`: “active”; `C[C@H](CO)N1C[C@H](C)[C@@H](CN(C)S(=O)(=O)c2cn(C)cn2)Oc2ccc(NC(=O)CCCN(C)C)cc2C1=O`: “inactive”.
With `COc1ccccc1NC(=O)Nc1ccc2c(c1)OC[C@@H](C)N(Cc1ccccc1Cl)C[C@@H](C)[C@H](OC)CN(C)C2=O` the entry was “inactive”; with `O=S(=O)(Cc1ccccc1)Nn1cnnc1`, “inactive”; with `Cc1ccc(S(=O)(=O)N(C)C[C@@H]2OCCCC[C@@H](C)Oc3ccc(NC(=O)Nc4cccc5ccccc45)cc3C(=O)N([C@@H](C)CO)C[C@@H]2C)cc1`, “inactive”.
Next, `CO[C@@H]1CN(C)C(=O)c2ccc(NC(=O)CN(C)C)cc2OC[C@@H](C)N(C(=O)C2CCOCC2)C[C@H]1C`: “inactive”; `CC=Cc1ccc2n(c1=O)C[C@@H]1[C@@H](CO)[C@H](C(=O)NC3CCC3)N(S(C)(=O)=O)[C@H]21`: “inactive”.
For `C[C@@H]1CN([C@@H](C)CO)C(=O)Cc2cc(NC(=O)Cn3cnnn3)ccc2O[C@H]1CN(C)S(=O)(=O)c1ccc(Cl)cc1`, the growth inhibition call is “inactive”.
For the compound `COC(=O)c1c2oc(c1C(=O)OC)C(=O)N(C)Cc1cn(nn1)C[C@@H](C)NC(=O)N[C@H](CO)CC2`, the growth inhibition call is “inactive”.
For `C[C@@H]1CN([C@H](C)CO)C(=O)c2cc(NC(=O)Nc3ccc(C(F)(F)F)cc3)ccc2O[C@@H](C)CCCCO[C@@H]1CN(C)S(=O)(=O)c1cn(C)cn1`, the growth inhibition call is “inactive”.
Consider `Cn1c(=O)c2c(nc(NCCO)n2C)n(C)c1=O`, for which the growth inhibition call was “inactive”.
For `C[C@@H]1CN([C@@H](C)CO)C(=O)c2cc(NC(=O)Cn3cnnn3)ccc2O[C@H]1CN(C)CC1CCCCC1`, the growth inhibition call was “inactive”.
With `CC(C)(C)S(=O)N1Cc2cc(C(=O)N[C@@H]3CCN(Cc4ccccc4)C3)nc(-c3cccc(C#CCC4CCCC4)c3)c2[C@H]1CCO` (some centres not stated) the entry was “inactive”.
On to `C[C@H](CO)N1C[C@H](C)[C@H](CN(C)CC2CCCCC2)Oc2ccc(NC(=O)Nc3ccc(C(F)(F)F)cc3)cc2C1=O`, for which the growth inhibition call is “active”.
Take `COc1ccc(CNC(=O)C[C@H]2CC[C@@H]3[C@@H](COc4ccc(NC(=O)C(C)C)cc4C(=O)N3C)O2)cc1`: the growth inhibition call was “inactive”.
Regarding `CS(=O)(=O)CCOC(=O)C1=CC(CCCO)=C[C@@H](c2ccc(CN3CCCC3)cc2)N(Cc2sc3ccccc3c2Cl)C=C1C(=O)OCCS(C)(=O)=O`, the growth inhibition call was “active”.
Consider `CN(C)CCCNC(=O)C[C@@H]1CC[C@@H]2[C@H](COc3ccc(NC(=O)c4cccc(F)c4)cc3C(=O)N2C)O1`, for which the growth inhibition call was “inactive”.
Consider `CC1=C(C(=O)O)N2C(=O)[C@@H](NC(=O)[C@@H](N)c3ccc(O)cc3)[C@H]2SC1`, for which the growth inhibition call was “inactive”.
Take `CN1CCN(C(=O)C[C@H]2C[C@H]3c4cc(NC(=O)c5ccc6c(c5)OCO6)ccc4O[C@H]3[C@H](CO)O2)CC1`: the growth inhibition call is “inactive”.
On to `Cc1noc(C)c1NC(=O)Nc1ccc2c(c1)CC(=O)N([C@H](C)CO)C[C@@H](C)[C@@H](CN(C)C(=O)Nc1ccc(C(F)(F)F)cc1)O2`, for which the growth inhibition call was “inactive”.
Take `C[C@@H]1CN([C@@H](C)CO)C(=O)c2ccccc2-c2ccccc2CO[C@H]1CN(C)Cc1ccccc1C(F)(F)F`: the growth inhibition call was “active”.
